MEKK2 WT-MEK5: raises or lowers MEK5 binding to wildtype human MEKK2 PB1 domain; bead flow cytometry, Alexa488-MEK5 binding to MEKK2 WT; actives lie on both sides; binding response (% of control), % at 10 µM; 290,000 compounds, 1.1% hits; AID 1531; in the data active = binding response below about 67% or above about 130%
ABCB6 inh MLPCN: inhibitors of human ABC transporter ABCB6; K562-ABCB6 porphyrin accumulation, flow cytometry, 1 h; stronger effect = lower value; fluorescence ratio to DMSO, % at 10 µM; 360,000 compounds, 0.19% hits; AID 602162;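 active = fluorescence ratio to DMSO below 75%, the collection mean minus 3 SD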;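 note: signal is porphyrin accumulated inside mitochondria; 100% equals median channel fluorescence of DMSO control wells; lower ratio means ABCB6 inhibition with less porphyrin fluorescence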
MEKK2mut PB1 HTS: signal of MEK5 binding to mutant human MEKK2 PB1 domain | bead flow cytometry, Alexa488-MEK5 binding to MEKK2 mutant | percent response, % at 10 µM | 290,000 compounds, 0.35% hits; in the data active = percent response above about 24%, passing the limit was not always enough
CRFBP-R2 agonist: agonists of human CRF-binding protein/CRF-R2 receptor complex; HEK293 CRF-R2/CRF-BP, calcium dye fluorescence (FLIPR); percent of saturating CRF peptide response; AID 588473; 350,000 compounds, 0.46% hits; activation, % at 13.2 µM;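 active = activation of at least 50%, plus an integration ratio under a set limit after plate pattern correction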;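 note: plate controls were neutral control wells without compound for no effect and CRF at EC100 for full effect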
CRFR2-BP antag: antagonists of CRF-binding protein/CRF-R2 receptor complex; HEK293 CRF-R2/CRF-BP, CRF-induced calcium fluorescence; 350,000 compounds, 0.59% hits; inhibition, % at 11.8 µM;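 active = inhibition of the ligand-induced calcium signal above about 50% at the single tested concentration, limit read from the data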
MEKK3 PB1 HTS: MEKK3-MEK5 PB1 interaction, increase or decrease. bead-based flow cytometry, Alexa488-MEK5 binding to MEKK3; actives lie on both sides; 0 = blocked by unlabeled MEK5, 100 = vehicle. binding response (% of control), % at 10 µM. Q99759. 290,000 compounds, 1.4% hits;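 active = binding response more than 3 SD above or below the average of its plate-row segment, actives on both sides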;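 note: Alexa488 bead fluorescence after subtracting the streptavidin-only scavenger bead signal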
Target sequence (Q99759 whole entry, looked up): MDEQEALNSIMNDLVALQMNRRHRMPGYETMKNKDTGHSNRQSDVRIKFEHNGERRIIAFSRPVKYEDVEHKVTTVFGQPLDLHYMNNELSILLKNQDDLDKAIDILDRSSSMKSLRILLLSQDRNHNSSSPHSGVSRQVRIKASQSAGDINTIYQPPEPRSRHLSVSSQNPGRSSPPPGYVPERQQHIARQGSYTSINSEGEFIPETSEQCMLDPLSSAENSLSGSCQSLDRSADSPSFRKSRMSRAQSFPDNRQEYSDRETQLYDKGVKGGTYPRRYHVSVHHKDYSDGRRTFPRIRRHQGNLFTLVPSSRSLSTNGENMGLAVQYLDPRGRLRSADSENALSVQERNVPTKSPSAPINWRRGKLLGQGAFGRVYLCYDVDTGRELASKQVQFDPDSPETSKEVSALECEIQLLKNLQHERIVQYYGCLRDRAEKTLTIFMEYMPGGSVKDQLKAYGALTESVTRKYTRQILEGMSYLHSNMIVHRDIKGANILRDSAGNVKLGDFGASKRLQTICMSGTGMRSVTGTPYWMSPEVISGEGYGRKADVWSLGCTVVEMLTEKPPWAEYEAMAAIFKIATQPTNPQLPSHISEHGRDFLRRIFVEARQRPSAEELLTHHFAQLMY
MEKK2wt confirm: raises or lowers MEK5 binding to wildtype human MEKK2, retest | shares compounds with MEKK3 PB1 HTS | bead flow cytometry, Alexa488-MEK5 binding to MEKK2 WT; actives lie on both sides | 5,900 compounds, 2.4% hits | binding response (% of control), % at 10 µM; in the data active = binding response below about 16% or above about 210%; inactive = in between
MEKK2mut-MEK5: signal of MEK5 binding to mutant human MEKK2, retest. shares compounds with MEKK3 PB1 HTS. AID 1893. bead flow cytometry, Alexa488-MEK5 binding to MEKK2 mutant. 5,900 compounds, 2% hits. percent response, % at 10 µM; in the data active = percent response mostly above about 71%, no sharp cut-off; inactive = mostly below about 38%;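 note: higher means compound restores mutant binding toward wildtype level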
MEKK3-MEK5 inh: confirmation of inhibitors of MEK5 binding to human MEKK3 | shares compounds with MEKK3 PB1 HTS | bead flow cytometry, Alexa488-MEK5 binding to MEKK3; stronger effect = lower value | binding response (% of control), % at 10 µM | 5,900 compounds, 1.8% hits;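 active = binding response below 72% of control, or above a set upper limit, though filed actives all read lower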;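 note: 100% = DMSO only wells and 0% = binding blocked by excess unlabeled MEK5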
An asterisk follows results filed as active; [ ] = remark or other dose. Rows were chosen to be rich in hits. Some 2.9% of all compounds tested hit in one or more screens of this group.

For COc1cc(C(=O)Nc2ccc(S(=O)(=O)N3CCc4ccccc43)cc2)cc(OC)c1OC the results were MEKK2 WT-MEK5 114, ABCB6 inh MLPCN 102, MEKK2mut PB1 HTS 0, CRFBP-R2 agonist 1, CRFR2-BP antag -6 and MEKK3 PB1 HTS 103.
Screening Cc1ccc(C)c(NS(=O)(=O)c2c(C)nc3sccn3c2=O)c1 returned MEKK2 WT-MEK5 94, ABCB6 inh MLPCN 95, MEKK2mut PB1 HTS -3, CRFBP-R2 agonist 0, CRFR2-BP antag 17 and MEKK3 PB1 HTS 100.
COc1ccc(/C=N/Nc2cc(C)nc3ccc(OC)cc23)c(OC)c1 was read as MEKK2 WT-MEK5 389*, ABCB6 inh MLPCN 112, MEKK2mut PB1 HTS 180*, CRFBP-R2 agonist 1, CRFR2-BP antag 12, MEKK3 PB1 HTS 114, MEKK2wt confirm 282*, MEKK2mut-MEK5 141* and MEKK3-MEK5 inh 118.
OC(CN1CCN(c2ccccn2)CC1)Cn1c2ccc(Cl)cc2c2cc(Cl)ccc21 (stereo not given) was read as MEKK2 WT-MEK5 137*, ABCB6 inh MLPCN 88, MEKK2mut PB1 HTS 13, CRFBP-R2 agonist 1, CRFR2-BP antag -24, MEKK3 PB1 HTS 111, MEKK2wt confirm 132, MEKK2mut-MEK5 15 and MEKK3-MEK5 inh 106.
For CC(=O)NCCn1c(C)cc2ccccc21 the results were MEKK2 WT-MEK5 106, ABCB6 inh MLPCN 103, MEKK2mut PB1 HTS 5, CRFBP-R2 agonist 1, CRFR2-BP antag 1 and MEKK3 PB1 HTS 101.
CSCC[C@H](NC(=O)c1cc([N+](=O)[O-])ccc1Cl)c1nc2ccccc2[nH]1 was read as MEKK2 WT-MEK5 109, ABCB6 inh MLPCN 103, MEKK2mut PB1 HTS 1, CRFBP-R2 agonist -1, CRFR2-BP antag -9, MEKK3 PB1 HTS 143*, MEKK2wt confirm 97, MEKK2mut-MEK5 3 and MEKK3-MEK5 inh 100.
For Cc1cccc(N(C(=O)c2snc(C(N)=O)c2N)C(C)C(=O)NCC2CCCO2)c1 (stereo not given) the results were MEKK2 WT-MEK5 119, ABCB6 inh MLPCN 95, MEKK2mut PB1 HTS 25, CRFBP-R2 agonist 2, CRFR2-BP antag 5, MEKK3 PB1 HTS 130*, MEKK2wt confirm 74, MEKK2mut-MEK5 -16 and MEKK3-MEK5 inh 70*.
Cc1cccc(NC(=S)NCCc2c[nH]c3ccccc23)c1 was read as MEKK2 WT-MEK5 101, ABCB6 inh MLPCN 83, MEKK2mut PB1 HTS -1, CRFBP-R2 agonist -1, CRFR2-BP antag 1, MEKK3 PB1 HTS 128*, MEKK2wt confirm 107, MEKK2mut-MEK5 6 and MEKK3-MEK5 inh 104.
Screening CCCCN(C)CC(O)Cn1cc(/C=C/C(=O)c2cccs2)c2ccccc21 (stereo not given) returned MEKK2 WT-MEK5 131, ABCB6 inh MLPCN 101, MEKK2mut PB1 HTS 2, CRFBP-R2 agonist 33, CRFR2-BP antag -94 and MEKK3 PB1 HTS 105.
CCS(=O)(=O)N1CCN(c2ccc(S(=O)(=O)N3CCOCC3)cc2)CC1 was read as MEKK2 WT-MEK5 50, ABCB6 inh MLPCN 103, MEKK2mut PB1 HTS -15, CRFBP-R2 agonist -1, CRFR2-BP antag -7, MEKK3 PB1 HTS 48*[inhibitor], MEKK2wt confirm 101, MEKK2mut-MEK5 0 and MEKK3-MEK5 inh 103.
`CN1CCN(c2ccc(Cl)cc2NC(=O)/C=C/c2cccc(F)c2)CC1` gave MEKK2 WT-MEK5 149*, ABCB6 inh MLPCN 96, MEKK2mut PB1 HTS 18, CRFBP-R2 agonist 4, CRFR2-BP antag -72, MEKK3 PB1 HTS 103, MEKK2wt confirm 151, MEKK2mut-MEK5 37 and MEKK3-MEK5 inh 106.
`Cn1cc(CN2CCN(c3ccccc3)CC2)c2ccccc21` gave MEKK2 WT-MEK5 92, ABCB6 inh MLPCN 98, MEKK2mut PB1 HTS -9, CRFBP-R2 agonist -1, CRFR2-BP antag -25, MEKK3 PB1 HTS 73*[inhibitor], MEKK2wt confirm 112, MEKK2mut-MEK5 10 and MEKK3-MEK5 inh 108.
`Cc1ccc(S(=O)(=O)c2c(N)n(Cc3ccco3)c3nc4ccccc4nc23)cc1C` gave MEKK2 WT-MEK5 89, ABCB6 inh MLPCN 97, MEKK2mut PB1 HTS -20, CRFBP-R2 agonist 48, CRFR2-BP antag -39 and MEKK3 PB1 HTS 93.
CCN1CCN(C(c2ccc(C(F)(F)F)cc2)c2ccc3cccnc3c2O)CC1 (stereo not given) was read as MEKK2 WT-MEK5 164*, ABCB6 inh MLPCN 93, MEKK2mut PB1 HTS 40*, CRFBP-R2 agonist 3, CRFR2-BP antag -4, MEKK3 PB1 HTS 115, MEKK2wt confirm 166, MEKK2mut-MEK5 40 and MEKK3-MEK5 inh 106.
For O=C(OCc1ccccc1)N(CCF)c1cn(Cc2ccccc2)c(=O)n(Cc2ccccc2)c1=O the results were ABCB6 inh MLPCN 95, CRFBP-R2 agonist 11 and CRFR2-BP antag 2.
`O=C(c1ccccc1)N1CCN(c2ncccn2)CC1` gave MEKK2 WT-MEK5 103, ABCB6 inh MLPCN 98, MEKK2mut PB1 HTS 2, CRFBP-R2 agonist 2, CRFR2-BP antag 3 and MEKK3 PB1 HTS 104.
For COC(=O)C(Cc1ccc(O)cc1)NC(=O)C(C)Oc1ccccc1 (stereo not given) the results were MEKK2 WT-MEK5 -5.0*[inhibitor], ABCB6 inh MLPCN 100, MEKK2mut PB1 HTS -39, CRFBP-R2 agonist -1, CRFR2-BP antag -13, MEKK3 PB1 HTS 0.0*[inhibitor], MEKK2wt confirm 106, MEKK2mut-MEK5 8 and MEKK3-MEK5 inh 107.
CC(C)c1ccc(OCC(O)CNC(C)c2ccccc2)cc1 (stereo not given) was read as MEKK2 WT-MEK5 122, ABCB6 inh MLPCN 98, MEKK2mut PB1 HTS 12, CRFBP-R2 agonist 5, CRFR2-BP antag -39 and MEKK3 PB1 HTS 106.
Screening CSCCC(NC(=O)c1ccco1)C(=O)N1CCN(Cc2ccccc2)CC1 (stereo not given) returned ABCB6 inh MLPCN 97, CRFBP-R2 agonist 12 and CRFR2-BP antag -16.
Screening N#Cc1cc([N+](=O)[O-])cnc1NCC(O)CO (stereo not given) returned MEKK2 WT-MEK5 2.0*[inhibitor], ABCB6 inh MLPCN 103, MEKK2mut PB1 HTS -18, CRFBP-R2 agonist 2, CRFR2-BP antag -6, MEKK3 PB1 HTS 2.0*[inhibitor], MEKK2wt confirm 103, MEKK2mut-MEK5 4 and MEKK3-MEK5 inh 101.

Screens from PubChem.
